Screening data as filed in PubChem BioAssay.
An excerpt weighted towards active compounds, which were near 2.4% of everything screened.
NFkB SMM – NF-kappa-B p105 (human) binding; Small molecule microarray, anti-His fluorescence binding; calls only; hit rate 1.3% among 17,000;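 active = spot fluorescence over background significantly raised, with a chance value under 7% in all four replicate spots of the compound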;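 note: probe protein is his-tagged human p50 processed subunit at 1 µg/ml; raw spot fluorescence signals with no normalization applied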
STAT3 binder – binds human STAT3 on microarray. calls only. hit rate 0.2% among 17,000. P40763. Small molecule microarray, His-STAT3 binding, anti-His fluorescence;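 active = compounds whose four printed spots each show fluorescence over background unusually high for their array block, chance value under 7%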
mut p53 SMM – binders of human mutant p53. small molecule microarray binding, anti-GST fluorescence. hit rate 0.4% among 17,000. calls only. AID 624136;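 active = compounds whose four printed spots each glow above background more than chance allows, each with a p-value under 7%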
Myc binder – binders of human c-Myc. small molecule microarray, His-c-Myc binding, anti-His fluorescence. calls only. hit rate 1.5% among 17,000. AID 624141;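 active = spot fluorescence over background with P-value below 7% in all four replicate spots, showing protein binding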;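 note: score is binary with 100 for all four spots passing and 0 otherwise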
* = called active by the depositor; i = inactive; + = active, no number.

SMILES	NFkB SMM	STAT3 binder	mut p53 SMM	Myc binder
C[C@@H]1CCCCO[C@@H](CN(C)Cc2ccccc2)[C@H](C)CN([C@H](C)CO)C(=O)c2cc(NC(=O)Nc3ccc4c(c3)OCO4)ccc2O1	+	i	i	i
COc1cc2c(cc1OC)CN(C(=O)[C@H]1[C@@H]3C(=O)O[C@@H](c4ccccc4)[C@@H](c4ccccc4)N3[C@@H](c3ccccc3OCCO)[C@]13C(=O)Nc1ccc(C#CC4=CCCCC4)cc13)CC2	+	i	i	i
Cc1nnc(SCC(=O)Nc2cccc(I)c2)s1	i	i	i	i
COc1ccc(S(=O)(=O)N(C)CCc2ccccn2)cc1	+	+	i	+
C[C@@H]1CCCCO[C@H](CN(C)Cc2ccccc2)[C@H](C)CN([C@@H](C)CO)C(=O)c2cc(N(C)C)ccc2O1	i	i	i	i
C[C@H]1CCCCO[C@H](CN(C)Cc2ccncc2)[C@@H](C)CN([C@@H](C)CO)C(=O)c2cc(NC(=O)Nc3ccccc3)ccc2O1	i	i	i	i
COc1ccccc1NC(=O)COc1ccc(C(=O)O)cc1OC	i	i	i	i
C[C@H]1CN([C@@H](C)CO)C(=O)c2cccc(NC(=O)Nc3ccc(C(F)(F)F)cc3)c2O[C@@H]1CN(C)C(=O)NC1CCCCC1	i	+	i	i
C[C@H](CO)N1C[C@H](C)[C@H](CN(C)C(=O)Nc2cccc3ccccc23)Oc2ccc(NC(=O)Nc3cccc4ccccc34)cc2CC1=O	i	i	i	i
C[C@@H]1CN([C@H](C)CO)C(=O)Cc2cc(N(C)C)ccc2O[C@H]1CN(C)S(=O)(=O)c1cccs1	i	i	i	i
COC(=O)[C@]1(Cc2ccccc2)N=C(c2ccc(OCCCO)cc2)O[C@@H]1c1ccccc1N=[N+]=[N-]	+	i	+	i
CC1CC[C@@]2(OC1)O[C@H]1CC3C4CC=C5C[C@@H](O[C@@H]6O[C@H](CO)[C@@H](O)[C@H](O)[C@H]6O)CC[C@]5(C)C4CC[C@]3(C)[C@@]1(O)[C@@H]2C (some centres not stated)	+	i	i	i
C[C@H](CO)N1C[C@H](C)[C@H](CN(C)C(=O)C2CCCCC2)OCCCC[C@H](C)Oc2ccc(NC(=O)Nc3ccccc3)cc2C1=O	i	i	i	+
CCOC(=O)c1c(NC(=S)NC(=O)c2ccc(OC)c([N+](=O)[O-])c2)sc2c1CCC2	i	i	i	+
COc1cc(S(=O)(=O)n2nnc3ccccc32)c(OC)cc1Cl	i	i	i	+
COc1ccc(NC(=O)N(C)C[C@@H]2Oc3ncc(-c4cccc(C(F)(F)F)c4)cc3C(=O)N([C@H](C)CO)C[C@@H]2C)cc1	i	i	i	i
Cc1nc(S(=O)(=O)N[C@@H]2CCCN(Cc3ccc(OCCO)cc3)C2)cn1C	i	i	i	i
CC(C)NC(=O)Nc1ccc2c(c1)C(=O)N([C@H](C)CO)C[C@@H](C)[C@H](CN(C)Cc1ccccc1)OCCCC[C@H](C)O2	i	i	i	i
CC(Sc1nc(=O)cc(N)n1-c1ccccc1)C(=O)Nc1ccc(Cl)cc1 (configuration not stated)	i	i	i	i
CCCN(C)C[C@H]1OCCCC[C@H](C)Oc2ccc(NS(=O)(=O)c3ccc(OC)cc3)cc2C(=O)N([C@H](C)CO)C[C@H]1C	i	i	+	i
Cc1sc2nc(SCCC(=O)NC3CCCCC3)[nH]c(=O)c2c1C	i	i	i	i
C/C=C/C1=C(Cl)C(=O)[C@@H](O)[C@@]1(O)C(=O)OC	+	i	i	i
COc1ccc(C#Cc2ccc3c(c2)[C@]2(C(=O)N3)[C@H](c3ccc(OCCO)cc3)N3[C@H](c4ccccc4)[C@H](c4ccccc4)OC(=O)[C@H]3[C@@H]2C(=O)Nc2nc3ccccc3s2)cc1	+	i	i	i
CC1(C)CC[C@]2(C(=O)O)CC[C@]3(C)C(=CCC4[C@@]5(C)CC[C@H](O[C@@H]6OC[C@H](O)[C@H](O)[C@H]6O)[C@@](C)(CO)C5CC[C@]43C)C2C1 (some centres not stated)	+	i	i	i
